Test results from PubChem BioAssay (Tox21).
Values joined by “and” are separate entries in the source; they are usually repeats but may differ in a detail not shown here. Identical values can stand only once. Results filed as inconclusive are left out. Entries that show only a call come without a potency. Some compounds were tested as several samples or in several runs, with calls that do not always agree. Active and inactive are the calls of the source. Unless noted, calls come from the whole dose curve; as a rule, active = well fitted curve in the direction sought with a large enough effect in the repeat runs; inconclusive = weak or mixed curves; inactive = no such curve, though single readings can be large; an effect the other way counts as inactive or inconclusive.

How the values were obtained:
[1] = qHTS assay to identify small molecule agonists of the vitamin D receptor (VDR) signaling pathway - cell viability counter screen (AID 743224); note: series mostly up to about 63 µM; nearly all actives have a fitted effect of over 50% in size
Outline: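 Here cell health was gauged by luminescent ATP detection (CellTiter-Glo, 30 min RT) in VDR-bla cells that had been incubated with test compounds for 16 h at 37C and 5% CO2.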

[2] = qHTS assay to identify small molecule antagonists of the vitamin D receptor (VDR) signaling pathway - cell viability counter screen (AID 743225); note: nearly all actives have a fitted effect of over 50% in size
Outline: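 Cells (VDR-UAS-bla HEK 293T) are plated, rested 4 h at 37C, dosed with compound and 3 nM final 1-alpha,25-dihydroxy vitamin D3, and incubated 16 h. Viability is taken from CellTiter-Glo luminescence in the reporter wells.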

[3] = qHTS assay to identify small molecule agonists of the NFkB signaling pathway (AID 1159509; active = well fitted curve in the direction sought with a large enough effect in the signal ratio in the repeat runs, not every such curve was filed as active; the % refers to the signal ratio; note: series mostly up to about 61 µM)
Outline: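 After overnight attachment, reporter cells received test compounds, DMSO or positive controls and were incubated 5 hr at 37 C. FRET substrate was then added for 1.5 hr at room temperature before dual-emission fluorescence reading.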

[4] = qHTS assay to identify small molecule agonists of the NFkB signaling pathway - cell viability counter screen (AID 1159515; calls by dose curve; note: series mostly up to about 61 µM; nearly all actives have a fitted effect of over 55% in size)
Outline: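 5 hr compound treatment of NFkB-bla ME-180 cells (2,000/well, seeded overnight beforehand), followed by reporter substrate for 1.5 hr. CellTiter-Glo added afterward; luminescence after 30 min RT.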

[5] = qHTS assay to identify small molecule agonists of the endoplasmic reticulum stress response signaling pathway (AID 1159516; active = well fitted activation curve with a large enough effect in the signal ratio in the repeat runs, not every such curve was filed as active; the % refers to the signal ratio)
Outline: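 Reporter HeLa cells (ESRE-beta-lactamase) underwent 5 hr compound incubation at 37 C and 5% CO2 in quantitative HTS format. Detection followed 2 hr of FRET substrate loading at room temperature.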

[6] = qHTS assay to identify small molecule agonists of the endoplasmic reticulum stress response signaling pathway - cell viability counter screen (AID 1159517; calls by dose curve;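 note: HeLa cells carrying an ER stress response element beta-lactamase reporter; series mostly up to about 61 µM; nearly all actives have a fitted effect of over 50% in size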)
Outline: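 Luminescence readout: CellTiter-Glo, 30 min RT, same wells as the ESRE-bla reporter read. HeLa ESRE-bla, 1,500 cells/well, o/n 37 C; cpd 5 hr 37 C/5% CO2.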

[7] = qHTS assay to identify small molecule antagonists of the retinoid-related orphan receptor gamma (ROR-gamma) signaling pathway - cell viability counter screen (AID 1159520); note: nearly all actives have a fitted effect of over 50% in size
Outline: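 Tet-on ROR gamma CHO cells (1,000/well) were plated 4 hr, given compounds in DMSO for 2 hr at 37 C, then induced with 1 uM final doxycycline for 16 hr. Viability was read as ATP by CellTiter-Glo luminescence after 30 min.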

[8] = biological target: Nuclear receptor ROR-gamma (Homo sapiens) (UniProt P51449); test: qHTS assay to identify small molecule antagonists of the retinoid-related orphan receptor gamma (ROR-gamma) signaling pathway (AID 1159521)
Outline: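 RORγ antagonism is scored from reduced reporter luminescence in Tet-on CHO cells. Induction used 1 uM final doxycycline hyclate for 16 h at 37 C, following a 2 h compound exposure.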

[9] = qHTS assay to identify small molecule agonists of the AP-1 signaling pathway - cell viability counter screen (AID 1159525; calls by dose curve; note: nearly all actives have a fitted effect of over 55% in size)
Outline: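 ME-180 AP-1-bla, 2500 cells/well, Opti-MEM + 0.5% dialyzed FBS; overnight 37 °C; cpd 15-pt titration, 5 h 37 °C; CellTiter-Glo 30 min RT; luminescence read; normalised to TOAB and DMSO controls.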

[10] = qHTS assay to identify small molecule agonists of the AP-1 signaling pathway (AID 1159526; calls by dose curve)
[11] = biological target: Retinoic acid receptor RXR-alpha (Homo sapiens) (UniProt P19793); test: qHTS assay to identify small molecule agonists of the RXR signaling pathway (AID 1159527; calls by dose curve; note: nearly all actives have a fitted effect of over 35% in size)
Chain of Retinoic acid receptor RXR-alpha (Homo sapiens) (P19793 whole entry, looked up): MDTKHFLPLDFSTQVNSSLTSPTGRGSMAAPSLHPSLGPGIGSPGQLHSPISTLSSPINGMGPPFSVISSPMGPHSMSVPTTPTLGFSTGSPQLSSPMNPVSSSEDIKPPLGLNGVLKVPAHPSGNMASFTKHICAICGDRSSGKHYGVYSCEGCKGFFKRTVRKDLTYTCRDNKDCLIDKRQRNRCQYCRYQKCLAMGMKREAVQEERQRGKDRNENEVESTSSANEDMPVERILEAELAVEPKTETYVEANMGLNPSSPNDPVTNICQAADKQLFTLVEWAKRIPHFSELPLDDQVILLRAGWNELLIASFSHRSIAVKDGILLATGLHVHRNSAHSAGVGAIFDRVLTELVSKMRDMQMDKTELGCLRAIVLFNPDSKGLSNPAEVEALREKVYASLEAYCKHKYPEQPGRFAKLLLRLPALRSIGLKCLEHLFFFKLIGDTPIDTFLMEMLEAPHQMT
Outline: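 qHTS of the Tox21 10K library in GeneBLAzer RXR-alpha HEK 293T cells carrying a beta-lactamase reporter […]; 16 hr treatment, 9-cis retinoic acid as agonist control, FRET read-out.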

[12] = qHTS assay to identify small molecule antagonists of the retinoid acid receptor (RAR) signaling pathway - cell viability counter screen (AID 1159551); note: nearly all actives have a fitted effect of over 35% in size
Outline: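 Seed C3RL4 cells; next day add compound, then retinol to 1 uM final; incubate 6 h at 37 C; add CellTiter-Glo; read luminescence after 30 min at RT.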

[13] = qHTS assay to identify small molecule antagonists of the retinoic acid receptor (RAR) signaling pathway (AID 1159552; note: nearly all actives have a fitted effect of over 50% in size; note: potency is the fitted concentration of half-maximal effect)
Outline: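 Quantitative HTS in C3RL4 RARE-luciferase reporter cells. Compounds were added with 1 uM (final) retinol; luminescence was read after 6 hr.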

[14] = qHTS assay to identify small molecule agonists of the retinoic acid receptor (RAR) signaling pathway (AID 1159553); note: potency is the fitted concentration of half-maximal effect
Outline: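 Activation of retinol signaling was monitored via a RARE luciferase reporter in C3RL4 cells. After 6 hr compound treatment at 37 C, detection reagent was added for 30 min at room temperature before luminescence reading.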

[15] = qHTS assay to identify small molecule agonists of the RXR signaling pathway - cell viability counter screen (AID 1159529)
Outline: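 Cell viability is measured by CellTiter-Glo luminescence, 30 min at room temperature, in wells already read for beta-lactamase. Engineered HEK 293T cells (RXR-alpha-UAS-bla) are dosed 16 hr at 37 C. Tetraoctyl ammonium bromide serves as positive control.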

SMILES	Potency [1]	outcome [2]	outcome [3]	outcome [4]	outcome [5]	outcome [6]	outcome [7]	Potency [8]	outcome [9]	Potency [10]	Potency [11]	outcome [12]	Potency [13]	Potency [14]	outcome [15]
Cc1cccc(C)c1N	inactive	inactive	inactive	inactive	inactive	inactive	inactive	inactive	inactive	inactive	inactive	inactive	inactive	inactive	–
O=C(O)Cc1ccccc1	inactive	inactive	inactive	inactive	inactive	inactive	inactive	inactive	inactive	inactive	–	inactive	inactive	inactive	inactive
FC(F)(F)c1ccc(Cl)cc1	inactive	inactive	inactive	inactive	inactive	inactive	inactive	inactive	inactive	inactive	–	inactive	inactive	inactive	inactive
CNC(=O)O/N=C/C(C)(C)S(C)(=O)=O	inactive	inactive	inactive	inactive	inactive	inactive	inactive	inactive	inactive	inactive	–	inactive	inactive	inactive	–
CC(=O)C1CCOC1=O (centres undefined)	inactive	inactive	inactive	inactive	inactive	inactive	inactive	inactive	inactive	inactive	–	inactive	inactive	inactive	–
Nc1ccc([As](=O)(O)O)cc1	inactive	inactive	inactive	inactive	inactive	inactive	inactive	inactive	inactive	inactive	–	inactive	–	–	–
Cl[C@H]1OCCO[C@@H]1Cl	inactive	inactive	inactive	inactive	inactive	inactive	inactive	inactive	inactive	inactive	–	inactive	inactive	inactive	–
O=C(O)CCCc1ccc(N(CCCl)CCCl)cc1	inactive	inactive	inactive	inactive	inactive	inactive	–	–	inactive	inactive	–	inactive	–	–	–
CC12CC1(C)C(=O)N(c1cc(Cl)cc(Cl)c1)C2=O (centres undefined)	inactive	inactive	inactive	inactive	inactive	inactive	inactive	inactive	inactive	inactive	–	inactive	–	–	inactive
OCCCCO	inactive	inactive	inactive	inactive	inactive	inactive	inactive	inactive	inactive	inactive	–	inactive	inactive	inactive	inactive
CC(C)CCCCCCOC(=O)c1ccccc1C(=O)OCCCCCCC(C)C	inactive	inactive	inactive	inactive	inactive	inactive	inactive	–	inactive	inactive	–	inactive	–	–	–
CCCCCCCCCCCCCCCCCC(=O)O	inactive	inactive	inactive	inactive	inactive	inactive	inactive	–	inactive	inactive	inactive	inactive	inactive	inactive	inactive
CC(=O)/C=C/c1ccccc1	inactive	inactive	inactive	inactive	inactive	inactive	inactive	inactive	inactive	inactive	–	inactive	–	–	–
CNC(=O)O/N=C/C(C)(C)SC	inactive	inactive	inactive	inactive	inactive	inactive	inactive	inactive	inactive	inactive	–	inactive	inactive	inactive	–
O=[N+]([O-])c1cc([As](=O)(O)O)ccc1O	inactive	inactive	inactive	inactive	inactive	inactive	inactive	inactive	inactive	inactive	–	inactive	inactive	inactive	–
O=C(O)COc1ccccc1	inactive	inactive	inactive	inactive	inactive	inactive	inactive	–	inactive	inactive	–	inactive	–	–	–
O=S(=O)(O)OOS(=O)(=O)O	inactive	inactive	inactive	inactive	inactive	inactive	inactive	inactive	inactive	inactive	–	inactive	–	–	–
CCCOC(=O)c1ccccc1C(=O)OCCC	inactive	inactive	inactive	inactive	inactive	inactive	inactive	inactive	inactive	inactive	–	inactive	–	–	–
Nc1ccc(N)cc1	inactive	inactive	inactive	inactive	inactive	inactive	inactive	inactive	inactive	inactive	–	inactive	inactive	34.4 µM (active) and 23.7 µM (active)	–
Cc1ccc(N=C=O)cc1N=C=O	inactive	inactive	inactive	inactive	inactive	inactive	inactive	inactive	inactive	inactive	–	inactive	inactive	inactive	inactive
COc1cc(-c2ccc(N)c(OC)c2)ccc1N	inactive	inactive	inactive	inactive	–	inactive	inactive	inactive	inactive	inactive	inactive	inactive	inactive and 58.3 µM (active)	inactive	–
Cc1ccc(N)cc1	inactive	inactive	inactive	inactive	inactive	inactive	inactive	inactive	inactive	inactive	–	inactive	inactive	61.5 µM (active) and inactive	inactive
